Reference: the supplement of paper PMC6555819

Columns and labels:
Experiment in all cases: PBM binding z-score (relative to random genomic background probes); higher = stronger binding; sequences stand for … in GC…GCGATTGACAGCGTAGAATGAAGG
[1] = tested on: RARb homodimer (NR concentration 270 nM)
In short: (§1)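 Binding z-scores take random background probes as their reference. They come from custom Agilent 4×180K protein-binding microarrays incubated 1 h with ligand-free nuclear receptor dimers, with antibodies against each partner (one per run) detecting binding. Scanned fluorescence was regression-normalized.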

[2] = tested on: RARg:RXRa (NR concentration 270 nM, RXRa partner concentration 90 nM)
In short: as §1

[3] = tested on: RARg homodimer (NR concentration 270 nM)
In short: as §1

[4] = tested on: RXRa DBDmut IVT, anti-RXR (DBD mutation: RXRa K156A/R161A, NR concentration 90 nM)
In short: as §1

[5] = tested on: RXRa homodimer (NR concentration 180 nM)
In short: as §1

[6] = tested on: THRa:RXRa (NR concentration 90 nM, RXRa partner concentration 90 nM)
In short: as §1

[7] = tested on: THRa homodimer (NR concentration 90 nM)
In short: as §1

[8] = tested on: VDR:RXRa (NR concentration 270 nM, RXRa partner concentration 90 nM)
In short: as §1

[9] = tested on: VDR homodimer (NR concentration 270 nM)
In short: as §1

Sequence	PBM binding z-score [1]	PBM binding z-score [2]	PBM binding z-score [3]	PBM binding z-score [4]	PBM binding z-score [5]	PBM binding z-score [6]	PBM binding z-score [7]	PBM binding z-score [8]	PBM binding z-score [9]
ACTTACGGGTCAACAAGGTTATAGCACGCGTATA	3.84	5.44	5.07	2.33	5.87	4.04	1.05	7.08	2.78
GCTATTAGTTGTAAGGGCAACCGAATGATTCTCG	1.47	0.411	0.637	0.96	0.441	1.73	1.18	0.148	0.507
TCATGTAGGTAAAAGGTGAAAGTCGGTGTGGTAA	2.05	1.81	0.855	1.49	2.61	1.75	0.569	1.57	0.332
ACAAACAGGTGAGTGAAGGTAACTCAGCTGGACG	0.000775	0.131	0.536	-0.35	0.457	1.5	-0.581	-0.124	-0.41
CGAACAAGGGCATGAGTTGATAGCAAATGCCGAT	0.58	1.12	1.42	1.3	0.715	0.492	-0.294	0.706	1.18
CCTACTGGGCCTCGAAAGGTCATTGATTCAGTGA	4.35	4.09	3.27	0.125	4.83	3.14	0.721	3.34	1.43
CCGACTGCGGCATAAGGTTACCATAAGCCAGCCC	0.92	0.306	0.391	0.104	0.766	2.11	1.49	0.0281	-0.279
CGAACTAGGTCAAAGGTCAAAGTCGAGCCAACCA	5.24	8.9	7.55	3.33	10.3	4.58	1.53	6.78	3.66
GCATATAGGTAATATAAGGTGAAAGTCCGATTGT	0.859	0.463	0.731	0.683	1.07	4.5	2.32	0.397	0.0802
CCTAGCAGGCCAATCTGGGTTACTCAAGGCTTGA	0.0666	-0.247	-0.0907	-0.131	-0.48	1.61	-0.596	-0.43	-0.739
ATCTCTAGGTAAGGTTCAGTGAAAGATCGATAGA	0.959	0.973	1.03	1.35	0.69	0.888	0.39	1.33	2.32
TCGAGTAGGTTACCGATGGGGCATTCAGCTTTCT	0.462	1.47	0.276	0.165	0.626	0.0793	-0.771	0.0364	-0.757
GCGACTGGGGCAAAGCCGGTTACCATAAGGTTGG	0.363	-0.242	0.26	-0.988	-0.295	0.48	-0.526	-0.76	-0.688
CTCGAAAGGTCGTGCTCAGGTGAGTATACCAAAC	2.75	5.07	3.86	2.05	4.63	4.17	1.08	3.39	1.2
TTTCGGAGGACACGAAAGGTCAGAGCTCGACATC	4.68	4.88	5.29	0.16	4.66	3.85	1.39	3.54	1.04
TCGAGTAGGTTAGTCTGGGCATTCAGCCAACATA	-0.367	-0.389	-0.417	-0.133	-0.273	0.0539	-0.454	-0.0618	-0.466
TCATATAGGTAAACGGTGAAAGTCGGTGTGGTAA	0.301	0.178	-0.128	1.47	0.601	0.081	0.00294	0.79	-0.132
ACTATTAGTTGAGACGAAGGCAACCGATAGGTTG	-0.559	-0.255	0.233	0.0754	-0.207	-0.702	-0.7	-0.504	-0.261
TTACCAAGGTGAAGGTCGTAGATCCCTCTGTAGA	1.43	1.13	1.04	-0.566	1.66	2.19	0.633	0.681	0.348
ATATGTTGGTTATCGGGTCATTCAGTTTGCGCAT	2.89	2.24	1.97	1.61	2.56	3.26	3.07	4.86	4
CAAACTAGGTCACCTGAAGGTCAAAGTCCGCATG	5.57	8.05	7.61	2.29	6.63	4.16	2.96	5.59	3.86
ACTAGTTGGTCAGCTGAGGTCACATACAATTCGG	4.32	3.83	3.84	1.5	3.53	4.98	4.72	4.21	3.28
TAGCCTAGGTCATGCGGGCCTGTATAGTGTCGGC	2.91	3.78	4.07	0.686	2.87	3.03	1.05	1.75	-0.143
TGTCAAAGTTCAAAGGAAACGTAAGTATCCACAC	3.37	5.07	5.18	3.95	4.12	1.62	-0.452	3.86	3.4
CAAACTAGGTCTAGGTCAAAGTCGGTTTGTGCCA	2.76	2.15	2.3	0.796	1.83	2.9	1.64	1.84	1.1
ATCTCTAGGTAAGACTCCGTTCAGTGAAGAACGC	0.62	0.111	0.108	0.35	-0.00325	0.381	0.809	0.0228	0.435

Sequence	PBM binding z-score [1]	PBM binding z-score [2]	PBM binding z-score [3]	PBM binding z-score [4]	PBM binding z-score [5]	PBM binding z-score [6]	PBM binding z-score [7]	PBM binding z-score [8]	PBM binding z-score [9]
CAAACTAGGTCACGAAAGATCAAAGTCGAATGAC	3.2	4.8	5.53	1.99	4.09	3.49	1.43	3.03	0.583
CCTAGCAGGCCAATCTGGGTCACTTAAGGCTTGA	2.26	1.07	1.19	-0.0983	0.84	3.93	0.596	0.526	0.132
ATCGAAAGGTCGACGAGGTGAGTGTACACCGTTT	3.22	4.45	4.1	1.71	4.92	3.71	1.21	5.55	1.52
CCTTACGGGACACTCCAGGTTATAGCATCGGAGT	0.585	0.478	0.691	0.129	0.276	1.84	0.457	-0.0817	0.239
CATACTAGGTCACAGAGGTCAAAGTCCGTGCGTA	5.73	7.31	7.56	3.27	7.91	4.72	3.18	7.98	6.84
TTACCAAGGTGAAGGTCGGTGATCCCTCTGTAGA	1.61	1.3	0.916	-0.375	1.5	2.21	0.976	0.428	0.13
GGAACGAGGGCAAAATTGATAGCATCTGTCGACG	0.53	0.822	1.08	2.03	0.69	0.648	-0.431	0.352	0.356
CCAACGAGGGCATGAGTTGATAGCAAATGCCGAT	0.406	0.887	1.35	2.04	0.929	1.01	-0.114	1.09	1.2
TCGAGAAGGTTAGGGGCATTCAGAATGGCGTCGA	1.46	1.08	0.841	0.703	1.45	1.12	0.127	1.12	0.971
CCGCCTGGGGCAAGGTTACCATAACGCACAGCCA	1.52	1.06	1.1	-0.994	0.987	1.3	0.7	0.149	-0.0695
GCTGCTAGGTCTGGTTGGTCAGCTAACGGGTACG	0.178	-0.569	-0.564	-0.198	-0.753	-0.722	-0.243	-0.816	-0.214
ATTTACGGGTCAACGAGGTTATAGCACGCGTATA	3.79	6.1	5.62	2.5	6.99	4.19	1.43	8.05	4.5
GCGACTGGGGCATCAGCAGGTTAGCATAACTTAA	0.258	0.506	0.0514	-0.821	0.0592	0.204	-0.74	-0.526	-0.612
ATATGTAGGTTGTCGGGTCATTCAGTTTGCGCAT	2.51	2.24	1.66	1.31	2.44	3.2	3.12	5	4.2
TAGCATAGGTCATGGGCCAGTATACCACGCGAAC	3.37	5.5	4.93	0.253	5.71	2.67	-0.279	3.33	0.267
GCGACTTGGGCATCAGCAGGTTACCATAACTTAA	-0.0318	-0.252	-0.319	-0.131	-0.00546	0.236	0.128	-0.417	-0.321
ACTAGCAGGCCAAGTTTCGGTCACTCAAACAAAG	1.95	1.68	1.53	0.194	-0.395	0.604	0.212	-0.204	-0.0934
TTATCAAGGTGAGCTGAGGTCGTTGATCCAACTC	1.62	1.33	1.07	0.397	1.59	4.64	2.47	3.93	2.33
CCAGACAGATGAGAAGGTAACTCAGCCTCGATTA	-0.0918	0.0576	0.416	0.092	0.0859	0.0683	0.259	0.0435	0.296
CAAACTAGGTGACAGAGGTCAAAGTCCGTGCGTA	4.61	5.54	4.74	2.18	6.14	4.15	1.75	6.42	4.09
TCTTGTAGATCAACAGGAGGTTCAGAAAGATCGA	-0.296	0.00148	-0.0996	0.388	0.331	0.0407	-1	0.595	0.524
TTATATAGGTAAACAGGTGAAAGTCCGTAAGTTA	0.827	0.632	0.572	0.156	0.949	0.802	0.282	0.869	0.242
ATCGAGAGGTCGAGGTGAGTATAGAGAAAGGGAA	2.04	3.39	3.48	1.2	3.51	2.76	0.486	2.41	0.635
GCTCGGAGGACAAAGTCAGAGCTTTGTCCGTAGA	-0.0434	-0.436	-0.0287	-0.569	-0.989	0.05	-0.629	-0.556	-0.348
GGAACGAGGGCAAGTCGATAGCAGAGTTTGATGG	1.18	1.36	2	1.89	0.701	0.983	-0.0774	0.364	1.08
TTACCAAGATGAGCTGAGGTCGTTGATCCAACTC	0.571	0.267	-0.226	0.162	0.858	2.68	1.56	1.35	2.02
